In ChEMBL document CHEMBL1157539, “Thousands of chemical starting points for antimalarial lead identification” (Nature, 2010) one finds Inhibition data, which are given here for 28 compounds.

Assay type in all cases: functional
Test [1] has as its system Plasmodium falciparum. In words: GSK_TCMDC: Inhibition of Plasmodium falciparum 3D7 in whole red blood cells, using parasite LDH activity as an index of growth. Test compounds present at 2uM.
Test [2] deals with Plasmodium falciparum. The test is described as follows: GSK_TCMDC: Inhibition of Plasmodium falciparum Dd2 in whole red blood cells, using parasite LDH activity as an index of growth. Test compounds present at 2uM.
For test [3], the system named is HepG2. In words: GSK_TCMDC: Percent inhibition of human HepG2 cell line. Test compounds present at 10uM.

Turning to `COc1ccc(-c2cnc3[nH]cc(-c4ccc(CCC(=O)O)cc4)c3c2)cn1.O=C(O)C(F)(F)F`, the Inhibition is reported as 98% in test [1], 95% in test [2] and 25% in test [3].

Regarding `CC(C)N1CCN(CCCNc2c3ccccc3nc3ccccc23)CC1.Cl`, the Inhibition worked out at 100% in test [1], 1% in test [2] and 29% in test [3].

With `Cl.Nc1c2ccccc2nc2cc([N+](=O)[O-])ccc12`, the Inhibition in test [1] is given as 98%; in test [2] it was 26%; in test [3], 92%.

With `CCOc1ccc2c(c1)OC(c1ccccc1)(C(F)(F)F)NC2=O` (centres undefined), the results for the Inhibition in test [1], in test [2] and in test [3] were 100%, 98% and 0%, respectively.

For `O=C(NC1CCCCC1)N(Cc1ccc(-c2cccc(CNC3CCCC3)c2)cc1)C1CCN(Cc2ccccc2)CC1.O=C(O)C(F)(F)F`, the results for the Inhibition in test [1], in test [2] and in test [3] were 95%, 59% and 52%, respectively.

In the case of `CC(C)(C)C1CCc2nc(N)nc(N)c2C1.Cl` (centres undefined), the Inhibition in test [1] worked out at 94%; in test [2], 38%; in test [3], 69%.

Regarding `CC(C)c1ccc(NC(=O)c2ccc(C(=O)NCC3CCN(CC4CCCCC4)CC3)cc2)cc1.O=C(O)C(F)(F)F`, the Inhibition in test [1] came to 92%; in test [2], 18%; in test [3] it was 26%.

In the case of `C=CCOc1cccc2c1CCN(CCN1CCC(NC(=O)c3ccc(-c4ccc(Cl)cc4)cc3)CC1)C2`, the values for the Inhibition in test [1], in test [2] and in test [3] were 93%, 22% and 35%, respectively.

Consider `O=C(Nc1ccnc(N2CCCN(Cc3cccc(O)c3)CC2)c1)c1ccc(F)cc1.O=C(O)C(F)(F)F`, for which the figures for the Inhibition in test [1], in test [2] and in test [3] were 90%, 3% and 12%, respectively.

With `O=S1(=O)C=C(c2ccccc2)CC1`, the Inhibition in test [1] is given as 97%; in test [2], 44%; in test [3], 57%.

Take `COc1ccc(CNCCc2cccs2)cc1-c1cccc(S(=O)(=O)NCCN2CCCC2)c1.O=C(O)C(F)(F)F`: the Inhibition in test [1] was 98%; in test [2], 41%; in test [3], 56%.

Turning to `Cn1cccc1CCNCc1ccc(-c2cccc(-c3nc4ccccc4[nH]3)c2)cc1.O=C(O)C(F)(F)F`, the Inhibition in test [1] worked out at 88%; in test [2], 66%; in test [3], 1%.

Turning to `O=C(c1cccc(-c2noc(C(F)(F)F)n2)c1)N1CCN(C(=O)c2ccc3cc[nH]c3c2)CC1`, the Inhibition was found to be 94% in test [1], 85% in test [2] and 15% in test [3].

With `CC(C)COc1ccc(Cl)cc1Cc1nc(-c2nc3cccc(CN4CCN(C)CC4)c3[nH]2)cs1`, the Inhibition in test [1] is recorded as 99%; in test [2], 30%; in test [3], 15%.

With `Cn1cnc(CCNC(=O)c2cccc(-c3cccc(-c4nc5cc(C(F)(F)F)ccc5[nH]4)c3)c2)c1`, the Inhibition in test [1] turned out to be 100%; in test [2] it was 45%; in test [3] it was 37%.

In the case of `Brc1ccc(Nc2nc(NCc3ccccc3)c3ccccc3n2)cc1`, the Inhibition in test [1] was 100%; in test [2], 99%; in test [3] it was 24%.

For `NC1=NC2(CCCCC2)N(OCCCCCCCCNc2nc(N)nc(N)n2)C(N)=N1.O=C(O)C(F)(F)F`, the Inhibition came to 96% in test [1], 99% in test [2] and 44% in test [3].

On to `CCNc1cc(C(=O)N[C@@H](Cc2ccccc2)[C@H](O)CNC2(C(C)C)CCC2)cc(N2CCCCS2(=O)=O)c1.Cl`, for which the values for the Inhibition in test [1], in test [2] and in test [3] were 99%, 85% and 0%, respectively.

With `CC(C)(CNC(=O)C1CCN(CC2CCCCC2)CC1)c1nc(-c2ccc(Cl)c(O)c2)c(-c2ccncc2)[nH]1.Cl`, the Inhibition was 98% in test [1], 31% in test [2] and 0% in test [3].

Take `N=C(N)Nc1nc(-c2cccc(NC(=O)Cc3ccccc3)c2)cs1`: the Inhibition in test [1] is listed as 99%; in test [2], 9%; in test [3], 1%.

Regarding `CN1CCCC1CCCOC(=O)c1ccc(N)cc1` (centres undefined), the Inhibition in test [1] stood at 100%; in test [2] it was 2%; in test [3], 8%.

With `COc1ccc2nccc([C@@H](O)CN3CCC(NCc4ccc5c(c4)oc(=S)n5C)CC3)c2c1.O=C(O)/C=C/C(=O)O`, the Inhibition in test [1] turned out to be 100%; in test [2], 68%; in test [3] it was 14%.

Turning to `FC(F)(F)c1ccc2[nH]c(-c3ccc(-c4ccc(CN5CCN(c6cnccn6)CC5)cc4)cc3)nc2c1.O=C(O)C(F)(F)F`, the Inhibition in test [1] was determined as 99%; in test [2], 50%; in test [3] it was 21%.

For the compound `Cl.c1ccc(-c2cc(NCCNc3cc(-c4ccccc4)nc4ccccc34)c3ccccc3n2)cc1`, the Inhibition in test [1] is on record as 99%; in test [2], 11%; in test [3] it was 0%.

On to `CCNc1cc(C(=O)N[C@@H](Cc2ccccc2)[C@H](O)CNC(C)Cc2cccc(Cl)c2)cc(N2CCCCS2(=O)=O)c1.Cl` (some centres undefined), for which the Inhibition in test [1] was 98%; in test [2], 77%; in test [3], 0%.

Consider `CCN(CCCN1CCCCC1)c1cc(C)nc(Nc2cccc(C(F)(F)F)c2)n1.O=C(O)C(F)(F)F`, for which the Inhibition in test [1] is recorded as 100%; in test [2], 88%; in test [3], 25%.

Regarding `COc1cc2nc(N3CCC(CNC(=O)c4ccc(-c5ccc(C(=O)N(C)C)cc5OCCO)cc4)CC3)nc(N)c2cc1OC`, the Inhibition in test [1] came out at 100%; in test [2] it was 8%; in test [3], 0%.

For `O=C(c1cc(-c2ccccc2O)on1)N1CCN(C(c2ccccc2)c2ccccc2)CC1`, the Inhibition in test [1] stood at 97%; in test [2], 88%; in test [3], 12%.
